According to the supplement of paper PMC12532568:
Counter-ions that a name gives are not always drawn.

Each compound was assayed on Danio rerio larvae Tg(actc1b:ZsGreen-LC3), 3 dpf (assay: LC3 puncta relative area vs vehicle, without NH4Cl (log2 fold change); higher = more autophagosomes). Conditions: 10 µM; treatment time 16 h; NH4Cl: none.
Procedure: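 Transgenic Tg(actc1b:ZsGreen-map1lc3) zebrafish larvae (2 dpf) were treated for 16 h with Tocris library compounds at 10 µM (n = 12 larvae per compound). Skeletal-muscle LC3 puncta area relative to body area was measured by high-content confocal imaging before and after 4 h of 100 mM NH4Cl (autophagic flux), normalised to vehicle (DMSO), and reported as log2 fold change.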

SMILES	LC3 puncta (log2)
CO[C@]12C[C@@H](COC(=O)c3cncc(Br)c3)CN(C)[C@@H]1Cc1cn(C)c3cccc2c13 [Nicergoline]	0.51
CC(C)C[C@H]1C(=O)N2CCC[C@H]2[C@]2(O)O[C@](NC(=O)[C@@H]3C=C4c5cccc6[nH]c(Br)c(c56)C[C@H]4N(C)C3)(C(C)C)C(=O)N12 [Bromocriptine mesylate]	0.17
Clc1cccc(SC2CCNCC2)n1 [Anpirtoline hydrochloride]	0.143
O=c1[nH]oc2c1CCNC2 [THIP hydrochloride]	0.233
c1ccc2sc(C3(N4CCCCC4)CCCCC3)cc2c1 [BTCP maleate]	0.288
Cc1onc(O)c1C[C@H](N)C(=O)O	0.235
O=C(O)/C=C/CO [trans-4-Hydroxycrotonic acid]	-0.0373
CCCCCCC[n+]1ccc(-c2cc[n+](CCCCCCC)cc2)cc1 [DHBP dibromide]	0.00945
C=C(C)[C@H]1CN[C@H](C(=O)O)[C@H]1CC(=O)O [Kainic acid]	0.377
N=C(N)NN [Aminoguanidine hydrochloride]	0.471
CN1C[C@H](CNC(=O)OCc2ccccc2)C[C@@H]2c3cccc4c3c(cn4C)C[C@H]21 [Metergoline]	0.0502
O=C1CCCN1CC#CCN1CCCC1 [Oxotremorine sesquifumarate]	-0.285
OC1CCCCC1N1CCC(c2ccccc2)CC1 (configuration not stated) [(?)-Vesamicol hydrochloride]	0.548
CC(N)Cc1cnc[nH]1 (configuration not stated)	0.372
CC[N+](CC)(CCCNC1=CC(=O)C(NCCC[N+](CC)(CC)Cc2ccccc2)=CC1=O)Cc1ccccc1 [Benzoquinonium dibromide]	-0.144
Cc1cc(C)cc(C(=O)OC2C[C@H]3CC[C@@H](C2)N3C)c1 (some centres not stated) [Tropanyl-3,5-dimethylbenzoate]	0.0365
COc1ccc(C(=O)N2CCCC2=O)cc1 [Aniracetam]	0.228
O=C(O)Cc1cccnc1C(=O)O [Homoquinolinic acid]	-0.131
C=CCN1CC[C@]23c4c5ccc(O)c4O[C@H]2C(=O)CC[C@@]3(O)[C@H]1C5 [Naloxone hydrochloride]	0.085
CN(C(=O)Cc1ccc(Cl)c(Cl)c1)[C@H](CN1CCCC1)c1ccccc1 [ICI 199,441 hydrochloride]	0.0954
c1ccc(CC(c2ccccc2)N2CCCCC2)cc1 (configuration not stated) [(?)-1-(1,2-Diphenylethyl)piperidine maleate]	0.167
CN1[C@@H]2CC[C@H]1C[C@@H](OC(=O)c1cc(Cl)cc(Cl)c1)C2	0.263
S=C=Nc1cccc(C2(N3CCCCC3)CCCCC2)c1 [Metaphit]	0.663
Oc1ccc2c3c1O[C@H]1c4[nH]c5ccccc5c4C[C@@]4(O)[C@@H](C2)N(CC2CC2)CC[C@]314 [Naltrindole hydrochloride]	0.245
CS(=O)(=O)Nc1ccc(Cc2noc(-c3ccc4[nH]cc(CCN)c4c3)n2)cc1	0.431
CC(C)[C@@]1(NC(=O)[C@@H]2C[C@@H]3c4cccc5[nH]cc(c45)C[C@H]3N(C)C2)O[C@@]2(O)[C@@H]3CCCN3C(=O)[C@H](Cc3ccccc3)N2C1=O [Dihydroergocristine mesylate]	-0.412
COc1ccc(CNC(=O)/C=C/c2ccc3[nH]cc(CCN(C)C)c3c2)cc1	-0.124
